High-throughput results deposited in PubChem BioAssay by National Center for Advancing Translational Sciences (NCATS).
NPR1 antag = blocks ANP-stimulated signaling of human Npr1 receptor. P16066. HEK293 hNpr1 GloSensor cGMP, ANP-stimulated luminescence. Potency, µM (doses to about 46.3 µM), usual class: inhibitors. 1.6% of 76,000 active. AID 1347048; further: nearly all actives have a fitted effect of over 60% in size
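Compound pre-incubated 30 min at room temperature on GloSensor-loaded HEK293 cells stably carrying hNpr1 and the pGS-40F cGMP biosensor. Stimulation uses hNppA at 0.1 nM final; luminescence is taken at baseline and 20 min post-agonist.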
GPT2 inhibitor = inhibitors of human GPT2 alanine aminotransferase; Q8TD30; Recombinant GPT2, coupled pyruvate oxidase/HRP Amplex Red fluorescence; Potency, µM (series often up to 57.7 µM), usual class: inhibitors; 0.25% of 100,000 active; active means well fitted inhibition curve with a large enough effect; inconclusive means small, poorly fitted or top-dose-only effect; further: nearly all actives have a fitted effect of over 60% in size
Target sequence (Q8TD30 whole entry, looked up): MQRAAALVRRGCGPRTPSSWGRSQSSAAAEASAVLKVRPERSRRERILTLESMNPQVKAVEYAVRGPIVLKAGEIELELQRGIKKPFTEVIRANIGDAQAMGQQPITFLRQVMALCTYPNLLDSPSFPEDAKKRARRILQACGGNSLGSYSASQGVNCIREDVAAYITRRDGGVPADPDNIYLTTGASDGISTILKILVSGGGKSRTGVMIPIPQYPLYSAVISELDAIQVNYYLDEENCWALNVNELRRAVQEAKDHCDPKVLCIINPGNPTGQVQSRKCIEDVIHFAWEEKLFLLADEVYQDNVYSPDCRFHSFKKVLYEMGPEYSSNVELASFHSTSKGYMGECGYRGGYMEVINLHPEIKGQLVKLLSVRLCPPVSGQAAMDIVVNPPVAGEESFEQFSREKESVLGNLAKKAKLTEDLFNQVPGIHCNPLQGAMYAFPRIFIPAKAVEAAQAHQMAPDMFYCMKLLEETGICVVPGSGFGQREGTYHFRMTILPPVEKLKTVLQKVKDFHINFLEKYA
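Inhibition is scored from Amplex Red fluorescence generated when pyruvate oxidase and HRP act on pyruvate released by GPT2. Reactions contain 10ng/uL enzyme, 250uM a-KG and 2mM L-alanine and run 30 min at room temperature.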
NPR1 antag cnf = hNpr1 antagonism, confirmation assay; 76% of 1,400 active; AID 1347044; shares compounds with NPR1 antag; HEK293 hNpr1 cGMP GloSensor luminescence, ANP-stimulated; Potency, µM (highest dose often 57.6 µM), usual class: inhibitors; further: nearly all actives have a fitted effect of over 70% in size
NPR2 antag = hNpr2 antagonism, selectivity versus Npr1; shares compounds with NPR1 antag; HEK293 hNpr2 GloSensor cGMP luminescence, CNP-stimulated; Potency, µM (doses to about 57.6 µM), most hits filed as inhibitors; 67% of 1,400 active; AID 1347046; further: nearly all actives have a fitted effect of over 70% in size
FLuc counter = inhibits firefly luciferase, false Npr1 antagonist flag. shares compounds with NPR1 antag. purified FLuc enzyme, luminescence, Km substrate. Potency, µM (highest dose often 57.6 µM), most hits filed as inhibitors. 0.7% of 1,400 active. AID 1347047; active means well fitted inhibition curve with a large enough effect; inconclusive means small, poorly fitted or top-dose-only effect
GloSensor ctrl = control cell line activity, Npr1 antagonist counter-screen | shares compounds with NPR1 antag | HEK293 GloSensor cGMP, SNP-stimulated, luminescence | Potency, µM (highest dose often 57.6 µM), hits mostly inhibitors | 69% of 1,400 active; further: nearly all actives have a fitted effect of over 70% in size
GPT2 inh cnf = confirmation of human GPT2 inhibitors; shares compounds with GPT2 inhibitor; GPT2 enzyme, coupled Amplex Red pyruvate fluorescence; Potency, µM, hits mostly inhibitors; 90% of 95 active; AID 1671187; active means well fitted inhibition curve with a large enough effect; inconclusive means small, poorly fitted or top-dose-only effect
Numbers stand for hits; - = inactive; ? = inconclusive; . = no result shown; ! = a repeat was not active; [ ] = remark or other dose. The full list was thinned out, with hits kept by preference. Unless noted, the call rests on the fitted dose curve.

SMILES | NPR1 antag | GPT2 inhibitor | others
COc1ccc2c(c[n+](C)c3c4cc5c(cc4ccc23)OCO5)c1OC | . | 10µM!
COc1ccc2c(c1OC)CN1CCc3cc4c(cc3C1C2)OCO4 (centres undefined) | . | -
CC(=O)c1cn(C[C@H]2CC3CCN2C[C@@H]3C(=O)NC(C)C)nn1 (some centres undefined) | - | -
CC(=O)N1[C@H]2CC[C@@H]1c1cnc(-c3ccc(F)cc3)nc1C2 | - | -
COCCn1c(C)cc(C(=O)NC2CCc3nnc(C4CC4)n3CC2)c1C (centres undefined) | - | -
CCOC(=O)[C@H]1CN(C(=O)OCC)[C@]2(C)C(=O)N(CCOC(C)=O)c3ccccc3[C@H]12 | . | -
CC(C)CC(=O)N1[C@H]2CC[C@@H]1c1cnc(-c3ccc(F)cc3)nc1C2 | 13µM | - | NPR1 antag cnf=24µM;NPR2 antag=24µM;FLuc counter=-;GloSensor ctrl=19µM
COc1cc2c(cc1OCc1ccccc1)NC(=O)C21CCN(c2ccccn2)CC1 | ? | - | NPR1 antag cnf=?;NPR2 antag=?;FLuc counter=-;GloSensor ctrl=?
O=C(C1CCCC1)N1[C@H]2CC[C@@H]1c1cnc(-c3ccc(F)cc3)nc1C2 | 10µM | - | NPR1 antag cnf=8.6µM;NPR2 antag=12µM;FLuc counter=-;GloSensor ctrl=8.6µM
Cc1ccc(-c2ccccc2CN2CCN(C(=O)Cc3ccccn3)CC2)cc1Cl | . | -
CC[C@H]1CN2CC[C@H]1C[C@@H]2COC(=O)Nc1cccc2ccccc12 | - | -
Oc1ccc2[nH]cc(CCCCN3CC=C(c4ccccc4)CC3)c2c1 | . | 3.5µM | GPT2 inh cnf=7.7
CCn1nccc1C(=O)N1[C@H]2CC[C@@H]1c1cnc(-c3ccc(F)cc3)nc1C2 | 6.3µM | - | NPR1 antag cnf=11µM;NPR2 antag=12µM;FLuc counter=-;GloSensor ctrl=11µM
N#Cc1ccc(CN2CCC3(CC2)C(=O)Nc2ccccc23)cc1 | . | -
CC(C)CC(=O)N1CCC2(CC1)c1nccn1-c1ccccc1CN2C | - | -
COc1cc2c(cc1OCc1ccccc1)NC(=O)C21CCN(c2ncccn2)CC1 | - | -
C#C[C@H]1CN2CC[C@H]1C[C@@H]2CNCc1cccc(Cl)c1 | - | -
Cn1cc(C(=O)N2[C@H]3CC[C@@H]2c2cnc(-c4ccc(F)cc4)nc2C3)cn1 | - | -
COc1cncc(CN2CCC3(CC2)C(=O)Nc2cc(Oc4ccccc4)c(OC)cc23)c1 | - | -
COc1ccc(CC(=O)N2CCC3(CC2)c2nccn2-c2ccccc2CN3C)cc1 | ? | - | NPR1 antag cnf=?;NPR2 antag=?;FLuc counter=-;GloSensor ctrl=-
Cc1ccc(S(=O)(=O)NC[C@H]2C[C@@H]3CCN2C[C@@H]3CN2CCc3ccccc32)cc1 | - | ?
COc1cccc([C@H]2CN(C(=O)OCC(C)C)[C@@H]3C4CCN(CC4)[C@H]23)c1 | - | -[11.5 µM]
O=C(O)c1ccc2[nH]cc(CCCCN3CC=C(c4ccccc4)CC3)c2c1 | . | -
COc1cc2c(cc1Oc1ccccc1)NC(=O)C21CCN(Cc2cccc(O)c2)CC1 | ? | - | NPR1 antag cnf=40µM;NPR2 antag=?;FLuc counter=-;GloSensor ctrl=31µM
CN1Cc2ccccc2-n2ccnc2C12CCN(C(=O)C1(c3ccccc3)CC1)CC2 | ? | - | NPR1 antag cnf=?;NPR2 antag=?;FLuc counter=-;GloSensor ctrl=-
SMILES | NPR1 antag | GPT2 inhibitor | others
COc1ccc(C(=O)N2CCC3(CC2)c2nccn2-c2ccccc2CN3C)cc1 | - | -
O=C(C1CC1)N1[C@H]2CC[C@@H]1c1cnc(-c3ccc(F)cc3)nc1C2 | ? | -
CNC(=O)Oc1cccc2ccccc12 | . | 8.9µM
COCC(=O)N1[C@H]2CC[C@@H]1c1cnc(-c3ccc(F)cc3)nc1C2 | - | -
CC(C)C(=O)N1[C@H]2CC[C@@H]1c1cnc(-c3ccc(F)cc3)nc1C2 | 22µM | - | NPR1 antag cnf=19µM;NPR2 antag=22µM;FLuc counter=-;GloSensor ctrl=19µM
Cn1cccc1CN1CCC2(CN[S+](=O)([O-])c3cccnc3O2)C1 (centres undefined) | . | -
CN1C(=O)C2(CCN(Cc3cccnc3)C2)c2ccccc21 (centres undefined) | - | -
O=S(=O)(NC[C@H]1C[C@@H]2CCN1C[C@@H]2CN1CCc2ccccc2C1)c1ccc(Cl)cc1 | - | -
